Results reported in PubChem BioAssay AID651812 (National Center for Advancing Translational Sciences (NCATS), 2012).
Out of some 2,100 compounds screened, about 650 (31%) were called active. Roughly 16% stayed inconclusive and do not appear here. This is one part of the list. Values without a mark were called inactive. The call rests on the fitted dose curve; in most records, active means well fitted inhibition curve with a large enough effect; inconclusive means small, poorly fitted or top-dose-only effect; inactive means flat fitted curve, though single readings scatter.

experiment: qHTS for inhibitors of Vif-A3G interactions: Cherry picks; conditions: HeLa A3G-eYFP + Vif (tagged APOBEC3G with the HIV-1 protein that degrades it), 24 h; Potency: eYFP fluorescence increase; series mostly up to 36.9 µM; activity, negative = fluorescence increase: at the top concentration; further: nearly all actives have a fitted effect of over 80% in size; on activity, negative = fluorescence increase: % of control where 0% means no effect
Outline: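 HeLa cells stably expressing A3G-eYFP and Vif, cultured overnight then exposed to compounds at several concentrations for 24 hours at 37 C, 5% CO2; cellular yellow fluorescence (488 nm ex, 500-530 nm em) imaged on Acumen, MG132 positive control.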
Potency means the concentration at half of the fitted maximal effect.

| SMILES | Potency | activity, negative = fluorescence increase |
| --- | --- | --- |
| Cc1cc(C)n(-c2nc3c(c(=O)[nH]c(=O)n3C)n2CC(O)COc2ccc(Cl)cc2Cl)n1 (centres undefined) | – | -7.25% |
| COc1ccc(N=Cc2sc(O)c3ccccc23)cc1 | 12.5 µM (active) | – |
| C/C(CC(=O)NCc1ccc(Cl)cc1)=N\NC(=O)COc1ccc(C)cc1Br | – | -1.44% |
| CCCOc1cc(N(CC)CC)ccc1/C=C(/C#N)c1nc2ccc(C)cc2[nH]1 | 18.4 µM (active) | – |
| O=C(Cn1nc2c(cc1=O)CCCC2)NCc1ccc(Cl)cc1 | – | -16.5% [at 46.1 µM] |
| CCCCCCN1C[C@H](O)[C@@H](n2cc(COC(=O)c3ccccc3)nn2)C[C@@H]1c1ccc(C)cc1 | – | -7.29% [at 46.1 µM] |
| CN(C)c1ccc(C=C2SC(=S)NC2=O)cc1 | 11.2 µM (active) | – |
| COC(=O)/C(=C\Nc1ccc(Cl)cc1Cl)NC(=O)c1ccc(OC)cc1 | – | -2.72% |
| COc1cc(C(=O)Nc2ccc3c(c2)nc(C)n3C)cc(OC)c1OC | – | -0.44% |
| CCCC(=O)NC(c1ccc(OC)cc1)c1c(O)ccc2ccccc12 (centres undefined) | – | -6.1% |
| O=C1/C(=C\c2cc([N+](=O)[O-])ccc2O)SC(=S)N1Cc1ccc(Cl)cc1 | 18.4 µM (active) | – |
| Cc1[nH]c2ccccc2c1/C=C/c1cc[n+](C)cc1 | 4.44 µM (active) | – |
| Cc1cc(C)cc(NC(=O)/C=C/c2ccc([N+](=O)[O-])s2)c1 | 23.1 µM (active) | – |
| O=C(NCc1ccc2c(c1)OCO2)c1cc([N+](=O)[O-])ccc1N1CCCCC1 | – | -15.2% |
| O=c1[nH]c2ccccc2nc1/C=C/c1ccc(F)cc1 | 14 µM (active) | – |
| Cc1ccc2nc(C)c(C(=O)NN=C3CCCCCC3)n2c1 | – | 1.33% |
| CN(C)c1ccc(/C=C/c2ccnc3ccccc23)cc1 | 18.4 µM (active) | – |

| SMILES | Potency | activity, negative = fluorescence increase |
| --- | --- | --- |
| COc1ccccc1N1CCN(C(=O)c2cc(=O)c3cc(C)cc(C)c3o2)CC1 | – | -4.1% |
| C[n+]1cc(C(=O)N2CCCCC2)ccc1/C=C/c1c[nH]c2ccccc12 | 14 µM (active) | – |
| C[C@]12CCC[C@H](O1)c1c(cc3c(c1O)C(=O)c1c(O)cc(O)cc1C3=O)O2 | 13 µM (active) | – |
| COc1cc(C(=O)Nc2nnc(Cc3ccccc3)s2)cc(OC)c1OC | – | -5.09% |
| Clc1ccc(-c2csc3ncnc(Sc4nnnn4C4CC4)c23)cc1 | – | -1.71% [at 46.1 µM] |
| O=C(C[n+]1cccc2cccc(O)c21)c1ccc2ccccc2c1 | – | -11% [at 46.1 µM] |
| COc1cc2nc(/C=C/c3ccc(N(C)C)cc3)sc2cc1SC | 16.4 µM (active) | – |
| Cc1cc(NC(=O)Nc2nnc(N(C)Cc3ccccc3)s2)ccc1Br | – | -0.0185% [at 46.1 µM] |
| CCOC(=O)N1CCc2c(sc3c2C(=O)NC(c2ccc(N(C)C)cc2)N3)C1 (centres undefined) | 20.6 µM (active) | – |
| COc1ccc(/C=C/C=C2\NC(=S)NC2=O)cc1 | 6.51 µM (active) | – |
| O=C(N/N=C/c1cccc2ccccc12)c1cc2ccccc2o1 | – | -0.291% |
| CCCN1C(=O)/C(=C/C=C2\N(CC)c3ccccc3C2(C)C)SC1=S | 3.96 µM (active) | – |
| CCc1nnc(NC(=O)CSc2nnc(-c3ccccc3O)n2-c2ccc(C)cc2C)s1 | – | -6.03% |
| Cc1ccc2nsnc2c1NC(=O)c1ccc(-c2cc(Cl)ccc2Cl)o1 | 15.8 µM (active) | – |
| CCN(CC)c1ccc(/C=N/NC(=S)NC)c(O)c1 | – | 0.353% [at 46.1 µM] |
| CN(C)c1ccc(/C=C/c2ccnc3ccccc23)cc1C=O | – | -27.4% [at 46.1 µM] |
| COC(=O)c1sc(NC(=O)c2ccc([N+](=O)[O-])o2)c(C#N)c1C | – | -13.6% |
